According to PubChem BioAssay (NCATS):
Results filed as inconclusive are left out. The source made the active and inactive calls. Calls come from the whole dose curve; as a rule, active = well fitted cell-killing curve with a large enough effect; inconclusive = small, poorly fitted or top-dose-only effect; inactive = no such curve, though single readings can be large or run the other way.

Test: qHTS of pediatric cancer cell lines to identify multiple opportunities for drug repurposing: Primary screen for NB1643 cells (AID 1347099); note: nearly all actives have a fitted effect of over 50% in size
Settings: NB1643 neuroblastoma viability, CellTiter-Glo luminescence, 48 h; series mostly up to 46 µM; activity change, negative = cytotoxic: at the top concentration
Text: Drug repurposing or repositioning has been offered as a strategy for drug development in oncology programs. This approach has special potential for childhood cancers and other rare or orphan diseases, where the expected return on new drug development has been a disincentive to pharmaceuticals. […] In this project we exploit the poly-pharmacology of drugs to discover new indications via phenotypic screening of a panel of 19 well-characterized cell lines derived from solid tumors seen in children and adolescents. The goal is to identify approved drugs with previously unrecognized anticancer properties that has the potential to reveal new mechanisms and biological processes involved in carcinogenesis or drug resistance. We employed a titration-based paradigm (quantitative high-throughput screening or qHTS), where all compounds were tested at multiple concentrations for their effect on cell viability. Concentration-response curves (CRCs) were derived directly from the primary screen, and both potency and efficacy values were used to identify compounds with robust bioactivity profiles. We screened the NIH Chemical Genomics Center (NCGC) Pharmaceutical Collection (NPC) and Mechanism Interrogation Plate (MIPE) small molecule collections of approved and investigational compounds against these cell lines; and measured metabolically active cells after 48 hours of compound treatment as a proxy for cell viability. […] Assay Submitter: Nathalia J. Martinez, National Center for Advancing Translational Sciences, National Institutes of Health, Rockville, MD, USA; email: natalia.martinez@nih.gov Shen, M et al. Quantitative high-throughput phenotypic screening of pediatric cancer cell lines identifies multiple opportunities for drug repurposing. Oncotarget 2017 Dec 19;9(4):4758-4772. PMID 29435139.
The cells were obtained from University of North Carolina (UNC), Pediatric Preclinical Testing Program (PPT), and Coriell Institute (CI). qHTS cell viability assay: Cells were assayed in growth media at a density of 500-1,000 cells/well. Five microliters of cells were dispensed into 1,536-well, white, solid-bottom, TC-treated plates (Greiner Bio One) using a multidrop dispenser and incubated at 37 degrees C, 5% CO2, under a humidified atmosphere for 5 hours. Twenty-three nanoliters of compounds and controls (neutral control DMSO or positive control bortezomib at final concentration of 2.3 µM) were subsequently transferred by Kalypsys pintool. For primary screens, the MIPE collection was tested at 11-point dilutions (final concentrations range from 0.78 nM to 46 µM) and the NPC collection at 8-point dilutions (final concentrations range from 0.59 nM to 46 µM). Compounds tested in follow-up screens were assayed at 11-point dilutions. Cells were incubated for 48 hours, followed by addition of 3 µL of CellTiter-Glo (Promega). After a 15 min incubation at room temperature, samples were analyzed for luminescence intensity using a ViewLux High-throughput CCD imager equipped with clear filters.
Potency is the fitted concentration of half-maximal effect.

Row | Structure (SMILES) | Potency | activity change, negative = cytotoxic
1 | S=C(NCc1ccc2c(c1)OCO2)N1CCN(c2ncnc3c2oc2ccccc23)CC1 | 8.55 µM (active) | –
2 | C[C@]12CC[C@H](O)CC1=CC[C@@H]1[C@H]2CC[C@]2(C)C(c3cccnc3)=CC[C@H]12 | – | 10.2% [at 16.1 µM] (inactive)
3 | CC(C[N+](C)(C)C)OC(N)=O (stereo not given) | inactive | –
4 | Nc1nc2[nH]cc(CCc3ccc(C(=O)N[C@@H](CCC(=O)O)C(=O)O)cc3)c2c(=O)[nH]1 | – | -3.69% (inactive)
5 | Nc1nc2ccc(OC(F)(F)F)cc2s1 | – | -27.6% (inactive)
6 | Cc1oncc1C(=O)Nc1ccc(C(F)(F)F)cc1 | – | -13.1% (inactive)
7 | c1ccc([C@H]2CN3CCSC3=N2)cc1 | – | -0.636% (inactive)
8 | CN(C)c1ccc(C2Nc3ccc4ccccc4c3C3=C2C(=O)CC(C)(C)C3)cc1Br (stereo not given) | 20.9 µM (active) | –
9 | Cn1cnc2c(F)c(Nc3ccc(Br)cc3Cl)c(C(=O)NOCCO)cc21 | 9.35 µM (active) | –
10 | Oc1cccc(-c2nc(N3CCOCC3)c3oc4ncccc4c3n2)c1 | 0.215 µM (active) | –
11 | CCN(CC)CCCC(C)Nc1ccnc2cc(Cl)ccc12 (stereo not given) | 1.48 µM (active) | –
12 | COc1ccc2c3n(c(=NC(=O)c4cccnc4)nc2c1OC)CCN3 | 4.18 µM (active) | –
13 | O=C(O)CCc1ccc(NCc2cccc(Oc3ccccc3)c2)cc1 | – | -14.3% (inactive)
14 | CCCS(=O)(=O)Nc1ccc(F)c(C(=O)c2c[nH]c3ncc(-c4ccc(Cl)cc4)cc23)c1F | 3.32 µM (active) | –
15 | O=C(Nc1cccnc1)N1CCC(Cc2cccc(Oc3ccc(C(F)(F)F)cn3)c2)CC1 | – | -18% (inactive)
16 | CC1(C)SCCN(S(=O)(=O)c2ccc(OCC#CCO)cc2)[C@@H]1C(=O)NO | – | -3.71% (inactive)
17 | C[C@@H]1CN(Cc2ccc(F)cc2)[C@@H](C)CN1C(=O)c1cc2c(C(=O)C(=O)N(C)C)cn(C)c2cc1Cl | 2.64 µM (active) | –
18 | O=c1ncn2nc(Sc3ccc(F)cc3F)ccc2c1-c1c(Cl)cccc1Cl | – | -2.98% (inactive)
19 | CCCc1nc2c(C)cc(-c3nc4ccccc4n3C)cc2n1Cc1ccc(-c2ccccc2C(=O)O)cc1 | – | -7.14% (inactive)
20 | COc1ccc(COc2cc3oc(=O)c4cc(C(C)O)ccc4c3cc2OC)cc1 (stereo not given) | – | -15.6% (inactive)

Row | Structure (SMILES) | Potency | activity change, negative = cytotoxic
21 | NC[C@H](O)c1ccc(O)c(O)c1 | – | -20% (inactive)
22 | N#CC[C@H](C1CCCC1)n1cc(-c2ncnc3[nH]ccc23)cn1 | 14.8 µM (active) | –
23 | CCCS(=O)(=O)Nc1ccc(F)c(C(=O)c2c[nH]c3ncc(Cl)cc23)c1F | 20.9 µM (active) | –
24 | Cc1n[nH]c(C)c1Cc1sc2c(c1C(=O)N1C[C@H](O)CO1)c(=O)n(C)c(=O)n2CC(C)C | 1.05 µM (active) | –
25 | NS(=O)(=O)c1cc2c(cc1Cl)NC=NS2(=O)=O | inactive | –
26 | CC(C)(N)C(=O)N[C@H](COCc1ccccc1)C(=O)N1CCC2(CC1)CN(S(C)(=O)=O)c1ccccc12 | 23.5 µM (active) | –
27 | CN[C@@H](C)C(=O)N[C@H]1CCCC[C@H]2CC[C@@H](C(=O)N[C@@H](c3ccccc3)c3cn(CCCCc4ccc(CCCCn5cc([C@@H](NC(=O)[C@@H]6CC[C@@H]7CCCC[C@H](NC(=O)[C@H](C)NC)C(=O)N76)c6ccccc6)nn5)cc4)nn3)N2C1=O | – | 4.6% (inactive)
28 | O=c1[nH]cnc2[nH]ncc12 | inactive | –
29 | O=C(c1cc(Cc2n[nH]c(=O)c3ccccc23)ccc1F)N1CCN(C(=O)C2CC2)CC1 | 14.8 µM (active) | –
30 | CCN(CC)CCCC(C)Nc1nc(C)cc(Nc2ccc3nc(C)cc(N)c3c2)n1 (stereo not given) | – | -19.6% (inactive)
31 | COc1cc(Nc2ncc3c(n2)-c2ccc(Cl)cc2C(c2c(F)cccc2OC)=NC3)ccc1C(=O)O | 13.2 µM (active) | –
32 | O=C(C1CC1)N1CC[C@@H](Cn2c(-c3ccc(-c4ccc5occc5c4)cc3)nc3cnccc32)C1 | – | 21.4% (inactive)
33 | C[C@]12CCC(=O)C=C1CC[C@@H]1[C@@H]2[C@@H](O)C[C@@]2(C)[C@H]1CC[C@]2(O)C(=O)CO | – | 4.69% (inactive)
34 | CCOc1cc(C(=O)Nc2ccc(Cl)c(-c3nc4ccccc4[nH]3)c2)cc(OCC)c1OCC | 11.8 µM (active) | –
35 | CC[C@@H](C)[C@H](NC(=O)[C@H](CC1CCCCC1)NC(=O)c1ccno1)C(=O)N1CCC2(CCc3ccccc32)CC1 | 23.5 µM (active) | –
36 | Cc1ccnc(NS(=O)(=O)c2ccc(NC(=O)Nc3ccc(S(=O)(=O)Nc4nccc(C)n4)cc3)cc2)n1 | – | -23.8% (inactive)
37 | NC(=O)c1ccc(I)c([N+](=O)[O-])c1 | – | -34.9% (inactive)
38 | NC(=O)c1ccc(-c2nc(-c3ccc4c(c3)OCCO4)c(-c3ccccn3)[nH]2)cc1 | – | -9.19% (inactive)
39 | OC(CCN1CCCCC1)(c1ccccc1)C1CC2C=CC1C2 (stereo not given) | inactive | –
40 | OCCn1cc(-c2cnc3nnn(Cc4ccc5ncccc5c4)c3n2)cn1 | – | -6.42% (inactive)
